Luc counter: Counterscreen for Luciferase (Kinase-Glo TM) Inhibition; Potency, µM (doses to about 38.3 µM), without a hit: top-dose activity change, negative = inhibition, actives largely listed as inhibitors; Kinase-Glo luciferase, ATP luminescence, 8 min; Luciferin 4-monooxygenase (Photuris pensylvanica), Q27757; 200,000 compounds, 0.28% hits; also: nearly all actives have a fitted effect of over 60% in size
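Compounds were added to a substrate mix at pH 7.2 (50 mM imidazole, 10 uM ATP, within the enzyme's linear range), followed by Kinase-Glo detection reagent; luminescence was measured after 8 minutes at ambient temperature.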
RORgamma inh: qHTS for inhibitors of ROR gamma transcriptional activity; Nuclear receptor ROR-gamma (Mus musculus), P51450; AID 2551, 2010; 310,000 compounds, 5.4% hits; Potency, µM (titrated, usually from 53.6 µM), inactives show at the highest dose activity change, negative = inhibition, usual class: inhibitors; Drosophila S2 Gal4-RORgamma UAS-luciferase reporter, 20 h; also: nearly all actives have a fitted effect of over 60% in size
Target sequence (P51450 whole entry, looked up, the tested form may be a part): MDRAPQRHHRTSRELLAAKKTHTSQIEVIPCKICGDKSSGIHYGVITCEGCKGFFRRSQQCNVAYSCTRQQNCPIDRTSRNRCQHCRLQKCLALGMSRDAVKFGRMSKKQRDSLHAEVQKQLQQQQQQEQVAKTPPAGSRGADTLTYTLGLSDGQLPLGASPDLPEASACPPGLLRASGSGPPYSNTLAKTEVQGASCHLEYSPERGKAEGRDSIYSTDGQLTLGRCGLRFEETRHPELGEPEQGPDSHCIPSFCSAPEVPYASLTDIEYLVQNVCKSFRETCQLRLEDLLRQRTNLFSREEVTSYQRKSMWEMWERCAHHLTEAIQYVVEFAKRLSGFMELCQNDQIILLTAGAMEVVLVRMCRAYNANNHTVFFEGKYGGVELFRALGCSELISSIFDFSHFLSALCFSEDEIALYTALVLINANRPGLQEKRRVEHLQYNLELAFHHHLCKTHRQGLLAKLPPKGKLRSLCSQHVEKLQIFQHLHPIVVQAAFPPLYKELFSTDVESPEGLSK
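Drosophila Schneider cells stably carrying a metallothionein-driven Gal4 DBD–ROR gamma fusion and a UAS-Photinus luciferase reporter were exposed to compound for 1 hr, then induced with copper sulfate (700 uM final) for 20 hr at ambient temperature before luminescence reading.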
VP16 counter: VP16 counterscreen qHTS for inhibitors of ROR gamma transcriptional activity. Potency, µM (series often up to 53.6 µM), without a hit: top-dose activity, negative = inhibition, most hits filed as inhibitors. AID 2546, 2010. 310,000 compounds, 3.5% hits. Drosophila S2 Gal4-VP16 UAS-luciferase, luminescence, 20 h;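 also: Gal4-VP16 expression switched on by copper sulfate through the metallothionein promoter; nearly all actives have a fitted effect of over 50% in size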
Active calls of the source: *; ? = inconclusive; . = no result shown; [ ] = remark or other dose. Hits are enriched below; roughly 6.4% of the tested compounds scored in any of these assays. Calls follow the shape of the dose curve; as a rule, active = well fitted curve in the direction sought with a large enough effect; inconclusive = small, poorly fitted or top-dose-only effect, or another doubt; inactive = no such curve, though single readings can be large; an effect the other way counts as inactive or inconclusive. % is scaled to controls: 0 for no effect and ±100 for the full control effect; potency is read from the fitted curve at half-maximal effect.

SMILES	Luc counter	RORgamma inh	VP16 counter
Cc1c(C(=O)Nc2ccc(Br)cc2)cnn1C	2%	40%	-6%
CCOc1ccc(NC(=O)N2CCCC2C(=O)NCc2ccco2)cc1 (stereo not drawn)	.	20%	8%
CCCCn1c(SCC(N)=O)nc2ccc(N3CCOCC3)cc2c1=O	1%	1.6µM*	10µM*
S=C(NCc1ccco1)Nc1ccc(N2CCOCC2)cc1	-1%	-13%	-3%
CC(=O)n1cc([C@H]2C=C(C(=O)N3CCN(Cc4ccccc4)CC3)O[C@@H](OCc3ccc(CO)cc3)C2)c2ccccc21	.	22%	-13%
CCOC(=O)c1cnc(Nc2nc3ccccc3o2)nc1CSC(=S)N(CC)CC	-2%	0.56µM*	0.56µM*
CN(Cc1ccc(F)cc1)C(=O)CNC(=O)C1CCCCC1	.	14%	-11%
COc1ccc(Cl)cc1S(=O)(=O)N1CCC(C(=O)NC2CCCC2)CC1	.	23%	3%
Cc1ccccc1C(=O)N/N=C/c1ccncc1	-12%	-5%	0%
O=C(COC(=O)c1cc([N+](=O)[O-])ccc1N1CCOCC1)Nc1ccc(Cl)cn1	.	?	-9%
CN(C)c1nc(Nc2ccccc2)nc(N(C)C)n1	-2%	4%	-9%
C=CCn1c(-c2cccnc2)n[nH]c1=S	-2%	13%	-9%
CCOC(=O)Cc1csc(N/N=C/c2ccccc2)n1	2%	16µM*	-28%
O=C1CC(c2ccccc2)CC(O)=C1C=NCCN1CCN(Cc2ccccc2)CC1 (stereo not drawn)	.	1%	-2%
COc1cc(NC(=O)c2cccc([N+](=O)[O-])c2)ccc1NC(=O)c1cc2ccccc2o1	.	3%	0%
COC(=O)NC(C(=O)OC)(C(=O)OC)c1ccccc1	0%	-2%	2%
Cc1ccnc(N2CCCC(C(=O)Nc3cccc(C)c3C)C2)n1 (stereo not drawn)	.	-8%	2%
Cc1c(C(=O)NC(Cc2ccccc2)c2nc3ccccc3[nH]2)cccc1[N+](=O)[O-] (stereo not drawn)	0%	-4%	3%
COc1cc2c(cc1NC(=O)COC(=O)c1ccc(C(C)(C)C)cc1)oc1ccccc12	4%	19%	-8%
CCCCN(CCCC)C(=S)NC(=O)C(C)(C)C	3%	3.2µM*	6.3µM*
O=C(COc1ccccc1Cl)Nc1nnc(S(=O)(=O)N2CCCC2)s1	.	29%	3%
Cc1cc(NC(=O)CSc2nc3cc(C)c(C)cc3cc2C)no1	.	-12%	-3%
NNC(=O)C1COc2cc3ccccc3cc2O1 (stereo not drawn)	.	-39%	-14%
S=C(NCc1ccccc1)Nc1cccc2ccccc12	.	3.2µM*	5.6µM*
C[C@H]1Cc2c(-c3ccccc3)nc3c(c2CO1)CN(C(=O)NCc1ccco1)CC3	-3%[7.66 µM]	.	.
SMILES	Luc counter	RORgamma inh	VP16 counter
CC(Nc1cccc2ccccc12)C(=O)N/N=C/c1ccc([N+](=O)[O-])cc1 (stereo not drawn)	1%	13µM*	14µM*
Fc1cc(F)c2nc(Nc3nc4cc5c(cc4s3)OCO5)sc2c1	0%	16µM*	?
Cc1cc(OCC(=O)NNC(=S)NCC2CCCO2)cc(C)c1Cl (stereo not drawn)	.	3.2µM*	6.3µM*
O=C(CCS(=O)(=O)c1ccccc1)N1CCN(c2ccccc2)CC1	.	?	-5%
O=C(CCCc1ccc(-c2ccccc2F)cc1)Nc1ccc(O)cc1	-3%	1.6µM*	4.5µM*
CCCn1c(C)nc2c(NCCCCN(C)C)nc(C)nc21	-4%	-2%	7%
CN1CCN(NC(=O)c2ccc(COc3ccccc3Br)o2)CC1	-2%	0%	-2%
CCOC(=O)C1(CCCc2ccccc2)CCN(C(=O)CN2C(=O)CSC2=O)CC1	4%	40%	3%
O=C(N/N=C/c1sc(=O)n(-c2ccccc2)c1Cl)c1ccncc1	-4%	7.1µM*	11µM*
CNC(=S)N/N=C/c1cc(C)ccc1C	4%	2.2µM*	5µM*
CC(C)Oc1ccc(C(=O)Nc2cccc3cccnc23)cc1	-1%	16%	-15%
CCc1ccc(-n2c(Cn3nc(C(F)(F)F)cc3C)n[nH]c2=S)cc1	-4%	4µM*	?
NC(=O)c1sc2nc3c(cc2c1N)CCC3	-10%	-4%	4%
O=C(CCNc1ccc(Cc2ccncc2)cc1)c1ccc([N+](=O)[O-])cc1	0%	-2%	-19%[10 µM]
Nc1ccn(Cc2ccc(F)cc2)n1	0%	4%	0%
Oc1ccc(N=Nc2c(O)ccc3ccccc23)cc1	-14%	?	13µM*
Cc1ccc(NC(=O)Cn2c(-c3ccc(F)cc3)cnc2SCC(=O)Nc2c(C)cccc2C)cc1	-1%	-27%	?
O=C(C[n+]1cc(-c2ccc(Cl)cc2)n2c1CCCCC2)c1ccccc1	.	-14%	-3%
COc1ccc(CCNc2cc(N3CCN(C(=O)c4ccccc4F)CC3)ccc2[N+](=O)[O-])cc1OC	-1%	42%	10µM*
CCCCc1ccc(NC(=O)COc2ccc(C(=O)Nc3ccccc3OCC)cc2)cc1	0%	?	10µM*
O=C(Nc1ccc(S(=O)(=O)N2CCCC2)cc1)c1ccc([N+](=O)[O-])cc1	.	-15%	4%
CCOC(=O)c1c(C)n(C)c2ccc(OCC(O)Cn3c(C)nc4ccccc43)cc12 (stereo not drawn)	0%	-21%	-13%
COc1ccc(C(=O)O/N=C(\N)Cc2ccc([N+](=O)[O-])cc2)c(OC)c1	.	1%	-20%
CCC(C)C(=O)OC1CC(C)C=C2C=CC(C)C(CCC3CC(O)CC(=O)O3)C21 (stereo not drawn)	-6%	-12%	0%
c1ccc(-n2ncc3c(NC4CCCCCC4)ncnc32)cc1	.	-6%	-6%
SMILES	Luc counter	RORgamma inh	VP16 counter
O=C(O)c1cccc(NC(=S)NC(=O)c2ccncc2)c1	1%	-11%	-4%
Cc1cc(C(=O)N/N=C/C=C/c2ccccc2)n[nH]1	.	-24%	-1%
C[C@@H]1CC[C@H]2C(=O)NC[C@@H](O)CN2[C@@H]1c1ccc(Br)cc1	.	9%[10 µM]	0%[10 µM]
CC(Cc1ccccc1)C(=O)NCC1CC1 (stereo not drawn)	-1%	-24%	-1%
CCOC(=O)Cc1csc(NC(=O)c2csc3c2CCCC3)n1	-4%	13µM*	-18%
Cc1ccc(NC(=O)c2cc(C(C)(C)C)nn2Cc2ccccc2)cc1	.	-16%	-19%
CC(=O)N1CCc2cc(S(=O)(=O)Nc3cccc(C(F)(F)F)c3)ccc21	-1%	?	5µM*
Cc1ccc(C2CCN(C(=S)NC(C)(C)C)C2)cc1 (stereo not drawn)	.	?	-6%
CC(NC(=O)CCCCCN1C(=O)c2ccccc2C1=O)c1ccc2c(c1)CCCC2 (stereo not drawn)	-1%	?	3%
O=[N+]([O-])c1ccc(/C=C2\CCC(C3=CCCC3)=C2N2CCOCC2)cc1	-3%	?	4µM*
COc1ccc(-c2nc3ccccc3o2)cc1NC(=O)CSc1ccc(Cl)cc1	.	1.4µM*	-26%
